This note sets out measurements from the supplement of paper PMC7724964.

T1: CLTC 1-363 Clathrin_propel+Clathrin-link (domain begin residue: 1, domain end residue: 363), Q00610
T1 chain: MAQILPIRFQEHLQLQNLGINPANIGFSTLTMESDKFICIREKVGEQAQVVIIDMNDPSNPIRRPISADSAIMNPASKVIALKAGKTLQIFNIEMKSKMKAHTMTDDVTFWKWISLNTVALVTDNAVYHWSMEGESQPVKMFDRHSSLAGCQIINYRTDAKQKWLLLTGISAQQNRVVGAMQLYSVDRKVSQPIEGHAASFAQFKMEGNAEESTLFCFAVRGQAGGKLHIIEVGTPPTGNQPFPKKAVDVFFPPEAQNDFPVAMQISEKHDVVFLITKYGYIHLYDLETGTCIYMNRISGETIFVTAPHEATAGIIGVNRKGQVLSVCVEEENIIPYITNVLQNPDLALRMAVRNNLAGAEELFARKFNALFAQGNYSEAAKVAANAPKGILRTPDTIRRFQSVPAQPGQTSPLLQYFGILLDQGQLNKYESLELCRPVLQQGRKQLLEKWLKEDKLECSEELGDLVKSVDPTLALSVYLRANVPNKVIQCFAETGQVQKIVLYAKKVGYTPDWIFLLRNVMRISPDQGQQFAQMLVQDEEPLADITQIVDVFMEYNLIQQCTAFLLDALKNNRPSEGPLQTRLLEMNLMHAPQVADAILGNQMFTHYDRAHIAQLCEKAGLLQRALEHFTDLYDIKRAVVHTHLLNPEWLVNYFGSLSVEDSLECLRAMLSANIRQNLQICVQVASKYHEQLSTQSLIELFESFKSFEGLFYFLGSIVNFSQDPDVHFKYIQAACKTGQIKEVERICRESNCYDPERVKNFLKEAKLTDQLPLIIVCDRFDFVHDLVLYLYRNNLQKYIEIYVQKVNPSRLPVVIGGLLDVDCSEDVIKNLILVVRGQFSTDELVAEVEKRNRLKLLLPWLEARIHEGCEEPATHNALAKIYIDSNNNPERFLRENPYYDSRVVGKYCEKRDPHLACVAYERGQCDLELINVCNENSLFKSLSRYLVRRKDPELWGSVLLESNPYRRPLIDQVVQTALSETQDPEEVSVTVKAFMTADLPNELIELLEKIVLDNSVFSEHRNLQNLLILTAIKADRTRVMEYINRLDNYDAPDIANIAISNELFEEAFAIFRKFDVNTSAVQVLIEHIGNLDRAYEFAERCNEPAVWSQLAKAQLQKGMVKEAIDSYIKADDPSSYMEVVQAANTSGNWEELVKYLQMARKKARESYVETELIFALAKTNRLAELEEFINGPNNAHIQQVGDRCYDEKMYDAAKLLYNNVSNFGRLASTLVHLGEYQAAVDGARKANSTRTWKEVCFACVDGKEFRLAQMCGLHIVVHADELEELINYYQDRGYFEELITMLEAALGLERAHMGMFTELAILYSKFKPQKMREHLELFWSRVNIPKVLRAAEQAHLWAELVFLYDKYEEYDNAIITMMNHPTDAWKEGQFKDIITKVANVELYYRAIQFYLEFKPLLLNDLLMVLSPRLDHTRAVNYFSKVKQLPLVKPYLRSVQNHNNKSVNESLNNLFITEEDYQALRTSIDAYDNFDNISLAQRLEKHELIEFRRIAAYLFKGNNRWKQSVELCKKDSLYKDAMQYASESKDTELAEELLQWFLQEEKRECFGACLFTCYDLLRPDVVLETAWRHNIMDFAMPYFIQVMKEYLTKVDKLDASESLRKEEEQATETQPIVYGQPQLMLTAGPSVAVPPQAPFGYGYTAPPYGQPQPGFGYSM

T2: CD2BP2 256-341 GYF (domain begin residue: 256, domain end residue: 341), O95400
T2 chain: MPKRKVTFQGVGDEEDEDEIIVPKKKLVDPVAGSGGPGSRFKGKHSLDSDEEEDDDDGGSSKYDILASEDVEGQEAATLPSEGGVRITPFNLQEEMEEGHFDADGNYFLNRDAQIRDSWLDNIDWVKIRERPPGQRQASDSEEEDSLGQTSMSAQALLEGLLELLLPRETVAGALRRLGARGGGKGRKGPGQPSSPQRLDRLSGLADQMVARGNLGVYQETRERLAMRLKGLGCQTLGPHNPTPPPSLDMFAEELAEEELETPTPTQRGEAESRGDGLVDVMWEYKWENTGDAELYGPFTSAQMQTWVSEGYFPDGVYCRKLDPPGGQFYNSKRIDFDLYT

T3: CTDSP2 90-271 NIF (domain begin residue: 90, domain end residue: 271), O14595
T3 chain: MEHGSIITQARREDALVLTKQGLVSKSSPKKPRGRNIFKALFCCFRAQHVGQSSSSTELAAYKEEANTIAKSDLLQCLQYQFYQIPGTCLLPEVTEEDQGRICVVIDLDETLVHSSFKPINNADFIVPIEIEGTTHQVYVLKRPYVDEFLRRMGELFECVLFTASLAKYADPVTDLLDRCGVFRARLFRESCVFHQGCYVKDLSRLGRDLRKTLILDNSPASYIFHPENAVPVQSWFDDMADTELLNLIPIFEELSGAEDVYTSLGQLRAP

T4: GIGYF2 507-602 GYF (domain begin residue: 507, domain end residue: 602), Q6Y7W6
T4 chain: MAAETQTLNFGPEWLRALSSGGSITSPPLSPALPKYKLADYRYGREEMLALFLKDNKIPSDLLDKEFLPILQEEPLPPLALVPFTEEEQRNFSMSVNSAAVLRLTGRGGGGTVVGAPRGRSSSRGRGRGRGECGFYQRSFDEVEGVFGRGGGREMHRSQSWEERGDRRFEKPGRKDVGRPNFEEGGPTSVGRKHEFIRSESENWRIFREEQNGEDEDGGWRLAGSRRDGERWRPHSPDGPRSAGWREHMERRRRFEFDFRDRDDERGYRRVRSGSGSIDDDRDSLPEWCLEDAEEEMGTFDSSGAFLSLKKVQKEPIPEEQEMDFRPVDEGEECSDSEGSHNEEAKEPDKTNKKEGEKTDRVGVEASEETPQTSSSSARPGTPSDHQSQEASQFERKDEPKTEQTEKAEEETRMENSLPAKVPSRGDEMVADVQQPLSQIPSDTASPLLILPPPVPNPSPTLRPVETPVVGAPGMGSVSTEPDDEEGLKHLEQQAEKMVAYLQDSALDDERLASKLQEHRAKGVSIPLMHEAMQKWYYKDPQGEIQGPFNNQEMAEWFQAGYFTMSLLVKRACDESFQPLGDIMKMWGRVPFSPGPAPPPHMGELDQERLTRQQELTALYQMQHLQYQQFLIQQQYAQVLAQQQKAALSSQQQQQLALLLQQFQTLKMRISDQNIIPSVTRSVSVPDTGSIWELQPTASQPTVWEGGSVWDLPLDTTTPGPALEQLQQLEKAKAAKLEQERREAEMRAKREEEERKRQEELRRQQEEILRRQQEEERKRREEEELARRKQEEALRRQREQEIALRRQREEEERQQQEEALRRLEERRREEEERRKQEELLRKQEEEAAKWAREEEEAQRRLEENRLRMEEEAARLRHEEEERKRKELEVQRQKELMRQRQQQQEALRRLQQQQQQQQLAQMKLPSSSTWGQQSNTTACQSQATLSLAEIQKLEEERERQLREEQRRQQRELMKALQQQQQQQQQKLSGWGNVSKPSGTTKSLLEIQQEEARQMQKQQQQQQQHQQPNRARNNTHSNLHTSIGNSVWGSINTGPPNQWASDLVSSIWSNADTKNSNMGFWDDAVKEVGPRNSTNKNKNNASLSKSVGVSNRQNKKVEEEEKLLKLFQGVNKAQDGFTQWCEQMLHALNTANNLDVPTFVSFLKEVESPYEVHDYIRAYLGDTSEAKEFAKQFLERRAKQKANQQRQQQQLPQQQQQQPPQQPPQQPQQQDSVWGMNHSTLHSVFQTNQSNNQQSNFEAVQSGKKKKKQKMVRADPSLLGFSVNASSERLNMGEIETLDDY

CBX3 109-173 Chromo_shadow (domain begin residue: 109, domain end residue: 173), Q13185, sequence (Q13185 whole entry): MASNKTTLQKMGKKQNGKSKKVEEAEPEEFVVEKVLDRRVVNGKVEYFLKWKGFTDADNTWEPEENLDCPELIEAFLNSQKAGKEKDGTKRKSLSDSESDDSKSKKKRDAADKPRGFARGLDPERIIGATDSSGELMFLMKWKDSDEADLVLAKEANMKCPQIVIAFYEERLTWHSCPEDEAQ
CKS1B 1-79 CKS (domain begin residue: 1, domain end residue: 79), P61024, sequence (P61024 whole entry): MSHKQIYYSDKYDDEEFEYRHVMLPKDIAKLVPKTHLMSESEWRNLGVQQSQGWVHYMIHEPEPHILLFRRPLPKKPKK
DCTN1 26-97 CAP_GLY (domain begin residue: 26, domain end residue: 97), Q14203, sequence (Q14203 whole entry): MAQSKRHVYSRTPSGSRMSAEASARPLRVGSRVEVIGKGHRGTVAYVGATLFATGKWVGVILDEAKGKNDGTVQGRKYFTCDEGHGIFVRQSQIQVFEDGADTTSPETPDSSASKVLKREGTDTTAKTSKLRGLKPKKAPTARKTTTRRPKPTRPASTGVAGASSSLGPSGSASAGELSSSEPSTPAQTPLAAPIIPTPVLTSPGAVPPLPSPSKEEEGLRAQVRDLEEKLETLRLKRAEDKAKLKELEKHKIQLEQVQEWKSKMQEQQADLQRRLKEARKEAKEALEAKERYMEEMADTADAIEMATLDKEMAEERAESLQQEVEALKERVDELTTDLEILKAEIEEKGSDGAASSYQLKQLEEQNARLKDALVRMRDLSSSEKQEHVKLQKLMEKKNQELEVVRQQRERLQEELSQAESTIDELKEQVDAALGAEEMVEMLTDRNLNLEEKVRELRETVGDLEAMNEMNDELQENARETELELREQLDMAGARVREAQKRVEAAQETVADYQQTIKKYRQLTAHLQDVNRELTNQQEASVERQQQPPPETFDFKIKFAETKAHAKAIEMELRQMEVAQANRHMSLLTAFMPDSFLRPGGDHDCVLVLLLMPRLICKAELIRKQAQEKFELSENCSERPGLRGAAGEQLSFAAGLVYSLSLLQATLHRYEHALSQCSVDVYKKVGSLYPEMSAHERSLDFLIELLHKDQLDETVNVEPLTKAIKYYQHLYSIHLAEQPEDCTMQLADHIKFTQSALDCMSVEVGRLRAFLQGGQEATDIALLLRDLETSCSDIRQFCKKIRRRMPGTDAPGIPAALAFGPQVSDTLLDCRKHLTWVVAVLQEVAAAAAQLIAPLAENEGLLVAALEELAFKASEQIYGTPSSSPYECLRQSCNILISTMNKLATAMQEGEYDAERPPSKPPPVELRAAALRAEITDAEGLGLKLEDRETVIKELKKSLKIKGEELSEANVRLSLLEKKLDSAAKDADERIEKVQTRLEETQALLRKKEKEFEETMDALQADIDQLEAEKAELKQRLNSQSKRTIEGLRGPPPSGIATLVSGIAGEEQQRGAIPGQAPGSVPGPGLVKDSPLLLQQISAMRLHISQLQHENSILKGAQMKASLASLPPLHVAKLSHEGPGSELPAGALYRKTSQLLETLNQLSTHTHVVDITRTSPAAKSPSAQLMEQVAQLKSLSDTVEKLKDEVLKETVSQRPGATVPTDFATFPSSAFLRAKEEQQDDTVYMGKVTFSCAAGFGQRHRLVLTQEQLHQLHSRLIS
CBX5 109-173 Chromo_shadow (domain begin residue: 109, domain end residue: 173), P45973, sequence (P45973 whole entry): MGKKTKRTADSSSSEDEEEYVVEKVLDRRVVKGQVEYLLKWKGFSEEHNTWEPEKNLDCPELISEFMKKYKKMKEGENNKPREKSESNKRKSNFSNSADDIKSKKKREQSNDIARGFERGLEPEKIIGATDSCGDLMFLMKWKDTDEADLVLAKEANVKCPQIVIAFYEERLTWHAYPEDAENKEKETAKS

The first test concerns the target DEPDC6 20-129 DEP (domain begin residue: 20, domain end residue: 129). The test is described as follows: phage ELISA signal ratio (GST-PRM binding over GST background); higher = stronger binding of peptide-phage to the PRM. The method, then: (§1)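 Phage-displayed random hexadecapeptides (Cys-free, flanked by invariant Gly linkers, fused to the M13 P8 major coat protein) were selected over 5 rounds against GST-fused human PRM domains. Individual clones from rounds 4-5 were tested by phage ELISA, and positive clones binding the target but not GST were sequenced. Values are the ELISA signal ratio of target over background (GST); the background signal is given separately.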
For orientation: ELISA stands for enzyme-linked immunosorbent assay.
Regarding QFDLWMRNVMLDFWAD, the “phage ELISA signal ratio” value worked out at 11.2. The same measure, in the same setting: under LAGFHPWFSEMLAEYH stands 8.33; under DDGWMMDWWHQAQLQM, 6.22; under EMLAGNEFRAMMDEYY, 7.5. Regarding GETHLMFSNMMEFYKY, the “phage ELISA signal ratio” value amounted to 19.9. On the same count and under the same terms, under DFQGIMDSYRAMEINT stands 20.1; under EVPLWFYNIISEFHET, 13.8; under THSEQWFETLMWNFHN, 3.26. The same measure, in the same setting: the figure for MPVWWEDWYWDWKSMH is 6.24.

Another test concerns the target T1, CLTC 1-363 …. The test is described as above. The method, then:
as §1
As to SPFVYDIVDLGFPSIM, the “phage ELISA signal ratio” value was 22.5. Regarding WLDYNDWLEMDHWEYV, the “phage ELISA signal ratio” value was found to be 23.8.

Consider GMSPLIEWPEEWWWLD, for which the “phage ELISA signal ratio” value is 21. On the same count and under the same terms, the figure for DQQQWDDMDWLATWML is 32.5. On the same count and under the same terms, the figure for WELQWDAIWGFPDELA is 30.6; for SDGDLIWWDWAYNAEQ it is 15.9. Still for that read-out and setting: under EVFDLISWDDGMWHSV stands 28.8; under WPNLEWMWDDEDMQFH, 15.5. Consider YTLTIDELEHWLSAGG, for which the “phage ELISA signal ratio” value is 31.7.

On to DLIWWTDLTEEYGTHV, for which the “phage ELISA signal ratio” value is 21.9. The same measure, in the same setting: the figure for VSYPLVDLSDWHMWTN is 20.8. On the same count and under the same terms, the figure for DWAQVLWQDAHDWPVY is 23.9; for DLMWWPETELHQGSWS it is 17.3.

In the case of MYEFLIEPEDDWWWWN, the “phage ELISA signal ratio” value stood at 26.5.

The next test has as its target CKS1B 1-79 CKS (domain begin residue: 1, domain end residue: 79), P61024. Described as above. The method, then:
as §1
As to WDGQAWHLSDPYLWEM, the “phage ELISA signal ratio” value is 17.9. Still for that read-out and setting: under SQPEQMQWHTYDPYDL stands 30.4; under LNWWTYEELQDLEQFT, 22.8. The same measure, in the same setting: the figure for GPLAWFLEDPYSSRVG is 11.1; for GWEPQWFPSEHLADGN it is 7.45; for IDYESIFYEGMHWHTL it is 22.1. Same read-out and setting: under MDSWHYDMIPGEWLRV stands 34.3. In the case of MTWTATWYASDPYMEV, the “phage ELISA signal ratio” value is 28.8. Same read-out and setting: the figure for QQWDPSWYYPQELVKM is 20.5. On the same count and under the same terms, under NSMSYMDIVWHSFDTI stands 19.2.

A further test concerns the target CBX5 109-173 Chromo_shadow (domain begin residue: 109, domain end residue: 173), P45973. The description is as above. The method, then:
as §1
Consider QFLPTTWQDYLLYMDQ, for which the “phage ELISA signal ratio” value turned out to be 3.39.

Another test deals with T2, CD2BP2 256-341 GYF (domain begin …. The description is as above. The method, then: as §1
Turning to GHPPGWSEFGWEHLVI, the “phage ELISA signal ratio” value stood at 16.2. On the same count and under the same terms, the figure for TIPPGYFKWVGEVRDE is 16.3; for WQATDYPQQPPPGWKE it is 18.9. Same read-out and setting: the figure for EDPTLKVGHPPGWSFK is 17.6. On the same count and under the same terms, under QEFMSISYPPGMPQDP stands 14.4; under YPYPPGWDSNYAQRVE, 19.2; under MEEPPGYRLNMYAMSY, 17.5. With PPPGYSKWTWSVQERV, the “phage ELISA signal ratio” value is 14.2. With EPPGWEVRQPGMVQVQ, the “phage ELISA signal ratio” value turned out to be 16.9.

In the case of TAPPGYGARYMETPYV, the “phage ELISA signal ratio” value worked out at 16.9.

The next test has as its target DCTN1 26-97 CAP_GLY (domain begin residue: 26, domain end residue: 97), Q14203. The description is as above. The method, then:
as §1
For the molecule QDEWVPWQLWSQWESI, the “phage ELISA signal ratio” value is 26.4. The same measure, in the same setting: under HGMDYLNREFPWDWWT stands 16.6; under FKEWTWSPVEWGQAES, 6.09.

Take MEWTWEQWDLGADYVK: the “phage ELISA signal ratio” value is 21.2. The same measure, in the same setting: under HEFTPPWTWDWDIPHI stands 7.35; under MSDPPTLEHWEYMSWE, 12.

The target of the next test is T3, CTDSP2 90-271 NIF (domain begin …. The test is described as above. The method, then: as §1
As to EQVSFMHEWHQRFWQT, the “phage ELISA signal ratio” value came out at 9.81.

For EPFMVAWESFMLTHAM, the “phage ELISA signal ratio” value came out at 7.49.

For a further test, the target named is DEPDC1B 7-110 DEP (domain begin residue: 7, domain end residue: 110), Q8WUY9. Described as above. The method, then: as §1
DEPDC1B 7-110 DEP (domain begin residue: 7, domain end residue: 110), Q8WUY9, sequence (Q8WUY9 whole entry): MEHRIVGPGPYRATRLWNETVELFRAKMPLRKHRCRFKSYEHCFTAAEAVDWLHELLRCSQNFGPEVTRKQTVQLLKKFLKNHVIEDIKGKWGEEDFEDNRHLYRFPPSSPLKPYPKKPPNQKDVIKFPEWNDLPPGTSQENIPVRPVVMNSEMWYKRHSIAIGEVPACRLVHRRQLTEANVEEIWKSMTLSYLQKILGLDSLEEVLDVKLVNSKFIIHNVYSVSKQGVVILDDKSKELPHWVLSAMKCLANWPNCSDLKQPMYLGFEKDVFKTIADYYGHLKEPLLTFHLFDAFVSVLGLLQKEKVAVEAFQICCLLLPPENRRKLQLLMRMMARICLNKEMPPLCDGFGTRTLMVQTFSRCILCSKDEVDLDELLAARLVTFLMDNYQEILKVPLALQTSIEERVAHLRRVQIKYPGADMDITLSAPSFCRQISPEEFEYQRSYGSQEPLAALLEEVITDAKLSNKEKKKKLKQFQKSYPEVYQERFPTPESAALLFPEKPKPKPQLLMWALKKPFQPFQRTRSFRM
For DLPYEWSHFWDSIEHH, the “phage ELISA signal ratio” value is 4.2.

For a further test, the target named is CBX3 109-173 Chromo_shadow (domain begin residue: 109, domain end residue: 173), Q13185. The test is described as above. The method, then:
as §1
Consider HDVWASSWNWDDFRLN, for which the “phage ELISA signal ratio” value was 12.7. On the same count and under the same terms, the figure for HWIDSWEGFRARVIPS is 12.6. Same read-out and setting: under RDEAHMEWHFPSIWLT stands 16.2.

For the next test, the target named is DEPDC6 132-222 DEP (domain begin residue: 132, domain end residue: 222). Described as above. The method, then:
as §1
Regarding IWWEQLHQDDWQAIWA, the “phage ELISA signal ratio” value is 15.1.

Another test has as its target T4, GIGYF2 507-602 GYF (domain begin …. The description is as above. The method, then: as §1
On to EPPGWEVRQPGMVQVQ, for which the “phage ELISA signal ratio” value was 17.5.
